Measurements from paper PMC12136788.
Whole data set: some 5,800 sequences, median “enrichment r” near 0.68, cut for the highest 2% near 11. This excerpt belongs to a sample that is enriched for the highest values.

T1: UNK ZnF1-6 (called full-length) (human, UniProt Q9C0B0 30-357)
T1 sequence: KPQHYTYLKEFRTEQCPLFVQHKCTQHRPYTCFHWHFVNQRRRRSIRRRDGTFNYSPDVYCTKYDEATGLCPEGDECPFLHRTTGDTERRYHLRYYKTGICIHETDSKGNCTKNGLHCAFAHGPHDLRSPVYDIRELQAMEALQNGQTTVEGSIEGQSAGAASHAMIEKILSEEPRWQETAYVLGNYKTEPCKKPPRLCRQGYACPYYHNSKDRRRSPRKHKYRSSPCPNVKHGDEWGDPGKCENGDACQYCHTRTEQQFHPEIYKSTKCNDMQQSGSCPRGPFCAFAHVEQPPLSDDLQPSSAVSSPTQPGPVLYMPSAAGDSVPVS

B1: chr4:113382420:113382521:+|3pUTR|ENSG00000145362|msi1|FALSE|bound_elsewhere (ssRNA)
RNA: GGGAGUUCUACAGUCCGACGAUCUCUUCAGGUCUUUAGAUCUUGGACAAGUUGGCAGGGUAUUUUAAAAGCUAUAACUACUGUAGUUUUCCAGUUUUCAUUGCUGCUUUAGCAAACCACGCUGUCUUACAGUGGUACUUUCUUCAACAGAGGAUUGAGCAUCA
B2: chr2:171482635:171482736:+|3pUTR|ENSG00000115827|unk|FALSE|unique (ssRNA)
RNA: GGGAGUUCUACAGUCCGACGAUCCAAGAGUGUUUCAGAAUAGGAUGUCUUAAGACUUCAGUCAUGUCAGAGAUUUUUUUUUUUAGGUGAUUAUUGAGUUUCUCCUUCUCCUUUAAGUCAUCACCUUCCUUUUAUGAAAUGAUACAACAGAGGAUUGAGCAUCA
B3: chr9:104535772:104536723:-|CDS|ENSG00000204246|control|control|control (ssRNA)
RNA: GGGAGUUCUACAGUCCGACGAUCGACAAGCUCAUUUCUCUGUUUUAUGGGGUAGUGACACCCAUGCUGAAUCCUAUACUCUAUAGCUUGAGAAAUAAGGAUGUAAAAGCUGCUGUAAAAUAUUUGCUGAACAAAAAACCAAUUCAACAGAGGAUUGAGCAUCA
B4: chr8:23842113:23842214:-|3pUTR|ENSG00000159167|msi1|FALSE|unique (ssRNA)
RNA: GGGAGUUCUACAGUCCGACGAUCACUUUAGACAUUUUUGUGCCAUUAUAUUUGCAUUAUGUAUUUAUAAUUUAAAUGAUAUUUAGGUUUUUGGCUGAGUACUGGAAUAAACAGUGAGCAUAUCUGGUAUAUGUCAUUAUUUAUCAACAGAGGAUUGAGCAUCA
B5: ENSG00000112936:stop:overlap|stop_codon|ENSG00000112936|stop_codon|NA|stop_codon (ssRNA)
RNA: GGGAGUUCUACAGUCCGACGAUCGAUGCAGAGGGCAGAGCAUCUCUGUCACCAGCAUAAGGCCUUGUGCUGCGGAAACCCAGUAGGCUCCUGGAGGCCCUGGUCAGCUUGCUUGGAAUCCAGCAGGCAGCUGGGGCUGAGUGACAACAGAGGAUUGAGCAUCA
B6: ENSG00000170312:stop:overlap|stop_codon|ENSG00000170312|stop_codon|NA|stop_codon (ssRNA)
RNA: GGGAGUUCUACAGUCCGACGAUCGCAAAAUGGCACUGAAUCAUCCAUAUUUUAAUGAUUUGGACAAUCAGAUUAAGAAGAUGUAGCUUUCUGACAAAAAGUUUCCAUAUGUUAUAUCAACAGAUAGUUGUGUUUUUAUUGUUACAACAGAGGAUUGAGCAUCA
B7: chr2:69942770:69942871:+|3pUTR|ENSG00000059728|unk|FALSE|unique (ssRNA)
RNA: GGGAGUUCUACAGUCCGACGAUCUGUUUCCAGAUGUUUCUUUAUGUAAAUAUGACGCCAAUGUAAAUCCUGUGUCAAGAUCAUAGAGAAUGGUGCUUUUUACUACAGUUAGCACAUGCAUUUUUAGAAACUACUACAUGUUUUCAACAGAGGAUUGAGCAUCA
B8: ENSG00000114439:stop:overlap|stop_codon|ENSG00000114439|stop_codon|NA|stop_codon (ssRNA)
RNA: GGGAGUUCUACAGUCCGACGAUCUUCAUUGUAAAACAUUGUGCUUUACCUACUACCCUAGCCUUGUCUUUACCGAGGGAUGCUAGUGAGUCCAAGUGGUGGAAAAUAUAGACUGCAAACAAGUGCUUGUUGCCCCACACGGCCCAACAGAGGAUUGAGCAUCA
B9: ENSG00000117906:stop:overlap|stop_codon|ENSG00000117906|stop_codon|NA|stop_codon (ssRNA)
RNA: GGGAGUUCUACAGUCCGACGAUCAGUCCUUUAGGAAGCAUCAAUGUGGAGGUUUGGGGCUCCAUCCUCAGAGCCAGUCUGCUUAGCUUCACAUUUAGCUCCAGCACUUCACGGUUGUGUAACUUUGGCUUCACUUAAAGGACACAACAGAGGAUUGAGCAUCA
B10: chr12:104348774:104348848:+|3pUTR|ENSG00000198431|msi1_unk|total|mutant (ssRNA)
RNA: GGGAGUUCUACAGUCCGACGAUCCGUUGUCAAGUUUUCCCGGGUUGAAUUUUUUUCUUUUUUCUCCAUGGUGUUAAUGAUAUCCGAGAUGAAAAACGUCCGCAGUUGAUUUUUGUCCAAAAGCAAGUCAUGGCCCGAGUAUCCCAACAGAGGAUUGAGCAUCA
B11: chr10:62094764:62094865:+|3pUTR|ENSG00000150347|msi1|FALSE|unique (ssRNA)
RNA: GGGAGUUCUACAGUCCGACGAUCGAUGAACUCCCCAACCCACUGUGCCCCUCCCGCAACACUACCAGUAGACUUUAGAACCAUAGUUAACUAAGUCUUUUACCUCUGAGAUACUUAAUUCUGGGAAAAUUGGUGACAAUUUUCCAACAGAGGAUUGAGCAUCA
B12: chr12:95514132:95514176:+|3pUTR|ENSG00000111142|msi1_unk|FALSE|overlapping (ssRNA)
RNA: GGGAGUUCUACAGUCCGACGAUCCUUUUAAAUGCUAACUGUUUUUCCCCUUCCUGUCUAGGAAAAUGCUAUAAAGCUCAAAUUAGUUAGGAAUGACUUAUACGUUUUGUUUUGAAUACCUAAGAGAUACUUUUUGGAUAUUUACAACAGAGGAUUGAGCAUCA
B13: chr22:49888080:49888186:+|3pUTR|ENSG00000100426|unk|FALSE|unique (ssRNA)
RNA: GGGAGUUCUACAGUCCGACGAUCUGGCUUAUUAACAGGGAAGAAGCUUGUUAUAUUCCAGUUGUAAGAAUAGCCUUAGUGUUUAGAUUUUUUUAUGAUAGGGAAGAUGCGGCCAUCACUGGGAUAUUUUCAAAUCCCAAGGACCAACAGAGGAUUGAGCAUCA
B14: chr3:98797553:98797658:-|3pUTR|ENSG00000057019|msi1|FALSE|unique (ssRNA)
RNA: GGGAGUUCUACAGUCCGACGAUCAUUUCAUUCAUUGAAGAAUCAAUACAUAUUUUGUUUCAAAAUGUUUGAAACAAAAGACAUAGAUGGUAGACUUUUAUUAAAACAUAUAUGGAUGUGGAAAGCACAUAUAUUAAUGCAGUCCAACAGAGGAUUGAGCAUCA
B15: chr18:54155150:54155251:-|3pUTR|ENSG00000134046|unk|FALSE|unique (ssRNA)
RNA: GGGAGUUCUACAGUCCGACGAUCUUUCCACUGGCUUUUGCCUGUAAGAAAAAAAAUGUACCCGAGCACAUAGAGCUUUUUAAUAGCACUAACCAAUGCCUUUUUAGAUGUAUUUUUGAUGUAUAUAUCUAUUAUUCAAAAAAUCAACAGAGGAUUGAGCAUCA
B16: chrX:115010634:115010735:-|CDS|ENSG00000123496|msi1|FALSE|unique (ssRNA)
RNA: GGGAGUUCUACAGUCCGACGAUCUGGAUCAUCAGAGAACAAGCCUAUCAGAUCCAGUUAUUUCACUUUUCAGCUUCAAAAUAUAGGUGAUGUAAACCAACAAACAACUUCAAAUUCAUUGUUUCUAGUUUAGGCCAUUUACAACAACAGAGGAUUGAGCAUCA
B17: chr2:99394746:99394872:+|CDS|ENSG00000158417|unk|FALSE|unique (ssRNA)
RNA: GGGAGUUCUACAGUCCGACGAUCGAUGUGAGAAUUGAACGAGAUGCACAAGAAAUGGCUGAUAGUUUAGGAGUUAGAAUUUUUAGUGCAGAAAUUAUUUAUCAUUUAUUUGAUGCCUUUACAAAAUAUAGACAAGACUACAAGCAACAGAGGAUUGAGCAUCA
B18: chr1:42278343:42278454:-|CDS|ENSG00000198815|unk|FALSE|bound_elsewhere (ssRNA)
RNA: GGGAGUUCUACAGUCCGACGAUCAAAAAGAAAAUGACUUUAAGUGAAAUUUAUCAGUGGAUUUGUGAUAACUUCCCAUAUUAUAGAGAGGCUGGCAGUGGUUGGAAGGUAAGGAUUUUAUUUAAAUUAUUACUUUUAUGAAGUCAACAGAGGAUUGAGCAUCA
B19: chr16:21983864:21984660:-|three_prime_utr|ENSG00000155714|control|control|control (ssRNA)
RNA: GGGAGUUCUACAGUCCGACGAUCAAAGAAAAUUGAGCUGGCAAAAGAUGAAUCUUUCACAAGCAGUGAUGAUAAUGAAAAUGUAGAUUUAGAUAAAAGACUUCAAUAUUAUAGAUAUCCGUGGUCAACUGUGCAUCACCCUGCCAACAGAGGAUUGAGCAUCA
B20: chr18:68676332:68676434:-|3pUTR|ENSG00000166479|msi1_unk|FALSE|overlapping (ssRNA)
RNA: GGGAGUUCUACAGUCCGACGAUCAUCAAGAUUAUGAGGUUAAAAAUAAUGUGGUUUUAUAUAGCAUAGUGGUUUUAUUUUGUUAGUUAUUUUUAAAGGAGAAGAAAUGUUACUUUUUAACUUUAUACUCAGUUGCAUUAUCAUCAACAGAGGAUUGAGCAUCA
B21: chr4:65323451:65323552:-|3pUTR|ENSG00000145242|msi1|FALSE|unique (ssRNA)
RNA: GGGAGUUCUACAGUCCGACGAUCAUCAAGAAAAAGUACAAUACAGGGUGUAUAUUUAUUUUUUGUGUUAUAAAGUUUACUUUUAGUUGCUCUUCUAGAGAUUAUUAGGUAAUAAAUGUGUAUAUACUGUAUAAUUUGCAAUAUCAACAGAGGAUUGAGCAUCA
B22: chr15:100649042:100649144:+|3pUTR|ENSG00000183475|unk|FALSE|unique (ssRNA)
RNA: GGGAGUUCUACAGUCCGACGAUCUACCUCUGCUUUUCUUUUGCUGUGCUCUUGUUUUUAACUUAUUUUUUUUUUAACAACUGUAGUACACUACCCUGAGACACUGCAUCUCGAUUUCUAUCUCUAGUUAGAGUUGUACUUUUACAACAGAGGAUUGAGCAUCA
B23: chr18:55223968:55224079:-|3pUTR|ENSG00000196628|unk|FALSE|unique (ssRNA)
RNA: GGGAGUUCUACAGUCCGACGAUCUAUAAAGCUUUGUUUGUCUAGUGCUCUUUUGCUAUAAAAUAGACUGUAGUACACCCUAGUAGGAAAAAAAAAAAACUAAAUUUAAAAAUAAAAAAUAUAUUUGGCUUAUUUUUCGCAGGACAACAGAGGAUUGAGCAUCA

Target: T1, UNK ZnF1-6 (called full-length)
Test: nsRBNS (natural sequence RNA bind-n-seq); RBNS binding buffer (assumed for nsRBNS): 25 mM Tris pH 7.5, 150 mM KCl, 3 mM MgCl2, 0.01% Triton X-100, 500 ug/ml BSA, 20 U/ml SUPERase-In, 4 C; UNK is unkempt and MSI1 is Musashi-1; names of the RNAs are library labels; protein concentration not given here; high values mean tight binding

Q: B1 was tested. Which binding signal did it give?
A: 0.392 enrichment R

Q: Which binding signal does the source give for B2 here?
A: 1.03 enrichment R

Q: With B3 as the binder, how does the binding signal read?
A: 0.451 enrichment R

Q: For B4, which binding signal is on record?
A: 3.25 enrichment R

Q: B5 was tested. Which binding signal did it give?
A: 0.329 enrichment R

Q: With B6 as the binder, how does the binding signal read?
A: 0.706 enrichment R

Q: B7 was tested. Which binding signal did it give?
A: 0.538 enrichment R

Q: Which binding signal does the source give for B8 here?
A: 0.604 enrichment R

Q: For B9, which binding signal is on record?
A: 0.657 enrichment R

Q: Which binding signal does the source give for B10 here?
A: 0.359 enrichment R

Q: Which binding signal does the source give for B11 here?
A: 3.7 enrichment R

Q: For B12, which binding signal is on record?
A: 2.63 enrichment R

Q: With B13 as the binder, how does the binding signal read?
A: 11.3 enrichment R

Q: How did the binding signal turn out when B14 was run?
A: 1.11 enrichment R

Q: For B15, which binding signal is on record?
A: 5.14 enrichment R

Q: With B16 as the binder, how does the binding signal read?
A: 0.759 enrichment R

Q: Which binding signal does the source give for B17 here?
A: 15.9 enrichment R

Q: Which binding signal does the source give for B18 here?
A: 3.38 enrichment R

Q: B19 was tested. Which binding signal did it give?
A: 2.22 enrichment R

Q: With B20 as the binder, how does the binding signal read?
A: 48.4 enrichment R

Q: How did the binding signal turn out when B21 was run?
A: 3.94 enrichment R

Q: B22 was tested. Which binding signal did it give?
A: 5.29 enrichment R

Q: With B23 as the binder, how does the binding signal read?
A: 39.5 enrichment R
